Records with an inconclusive call do not appear. A call without a number means that no potency is given here. The source made the active and inactive calls. Unless noted, the call rests on the fitted dose curve; in most records, active means well fitted curve in the direction sought with a large enough effect; inconclusive means small, poorly fitted or top-dose-only effect, or another doubt; inactive means no such curve, though single readings can be large; an effect the other way counts as inactive or inconclusive.
Legend:
[1] = target: Calcium and integrin-binding protein 1 (Homo sapiens) (UniProt Q99828); test: Primary qHTS for Identification of Calcium Integrin Binding Protein 1 (CIB1) Competitor (AID 1508620);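 further: GST tagged CIB1 binding a fluorescein labelled alphaIIb integrin peptide tracer; top concentration of the series differs between compounds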
Calcium and integrin-binding protein 1 (Homo sapiens), sequence (Q99828 whole entry, looked up): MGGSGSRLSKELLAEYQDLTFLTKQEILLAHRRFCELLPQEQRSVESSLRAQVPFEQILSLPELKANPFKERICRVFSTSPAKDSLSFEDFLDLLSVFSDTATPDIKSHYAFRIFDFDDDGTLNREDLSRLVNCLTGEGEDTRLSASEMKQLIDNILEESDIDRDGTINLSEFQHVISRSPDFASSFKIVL
Outline: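 CIB1-GST (1 uM final) and compound incubated 15 min at room temperature before adding FITC-alphaIIb peptide tracer (100 nM final). Competition for binding read by fluorescence polarization (ex 480, em 540) after another 15 min at room temperature.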

[2] = target: Cytochrome P450 2D6 (Homo sapiens) (UniProt P10635); test: Cytochrome P450 family 2 subfamily D member 6 (CYP2D6) small molecule antagonists: luciferase biochemical (cell-free) qHTS assay (AID 1645840; active means well fitted curve in the direction sought with a large enough effect in the repeat runs; an effect the other way counts as inactive or inconclusive; further: nearly all actives have a fitted effect of over 55% in size; further: potency means the concentration at half of the fitted maximal effect)
Cytochrome P450 2D6 (Homo sapiens), sequence (P10635 whole entry, looked up): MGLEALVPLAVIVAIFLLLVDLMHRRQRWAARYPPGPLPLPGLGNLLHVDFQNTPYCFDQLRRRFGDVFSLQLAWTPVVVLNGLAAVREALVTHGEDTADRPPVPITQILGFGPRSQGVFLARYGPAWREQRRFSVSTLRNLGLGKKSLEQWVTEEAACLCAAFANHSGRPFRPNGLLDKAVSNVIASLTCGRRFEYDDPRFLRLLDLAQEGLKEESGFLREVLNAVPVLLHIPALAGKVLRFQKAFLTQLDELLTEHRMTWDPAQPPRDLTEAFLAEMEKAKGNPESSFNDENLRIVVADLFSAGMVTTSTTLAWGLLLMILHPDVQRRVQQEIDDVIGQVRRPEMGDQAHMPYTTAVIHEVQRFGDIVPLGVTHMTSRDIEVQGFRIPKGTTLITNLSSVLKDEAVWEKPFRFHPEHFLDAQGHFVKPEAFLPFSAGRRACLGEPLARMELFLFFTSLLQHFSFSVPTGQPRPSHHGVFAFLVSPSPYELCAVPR
Outline: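 P450-Glo luminescent screen: recombinant CYP2D6 enzyme–proluciferin substrate mix preincubated with compound 10 min at room temperature, then NADPH regeneration added for 1 h at room temperature. Detection reagent added for 20 min; luciferin light read as relative luminescence units.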

[3] = Primary qHTS for small molecule stabilizers of the endoplasmic reticulum resident proteome: Secreted ER Calcium Modulated Protein (SERCaMP) assay (AID 1508630)
Outline: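 GLuc-SERCaMP-expressing SH-SY5Y cells, pretreated 16 h with compound, are challenged with thapsigargin to empty ER calcium stores; after 4 h, coelenterazine is added directly to the medium and luminescence is imaged.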

| SMILES | Potency [1] | Potency [2] | Potency [3] |
| --- | --- | --- | --- |
| Cc1cccc(Nc2nc(-c3ccncc3)cs2)c1 | inactive | 0.849 µM (active) |  |
| CC(=O)O[C@]1(C(C)=O)CC[C@@H]2[C@@H]3C[C@H](C)C4=CC(=O)CC[C@]4(C)[C@H]3CC[C@@]21C | inactive |  | inactive |
| CC(C)(Cc1ccc2ccccc2c1)NC[C@@H](O)COc1cccc(Cl)c1C#N | inactive | 0.379 µM (active) | inactive |
| OC[C@H]1O[C@@H](n2cnc3c2NC=NC[C@@H]3O)C[C@H]1O | inactive |  | inactive |
| Cn1c(N2CCCCS2(=O)=O)nc(C(=O)NCc2ccc(F)cc2)c(O)c1=O | inactive | inactive | inactive |
| COc1cc2ncnc(-n3nc(-c4ccccn4)nc3N)c2cc1OC | inactive | 7.56 µM (active) | inactive |
| COc1cc(N2CCC(N3CCN(C)CC3)CC2)ccc1Nc1ncnc(Nc2ccccc2S(=O)(=O)C(C)C)n1 | inactive | inactive | inactive |
| COCCOC(=O)C1=C(C)NC2=C(C(=O)CC(c3ccccc3OC)C2)C1c1cccc(O)c1 (configuration not stated) | inactive | 10.7 µM (active) | inactive |
| CC(C)(C)Cn1c(N)nc2ccc(-c3[nH]c(C(C)(C)C)nc3-c3ccc(F)cc3)nc21 | inactive | 15.1 µM (active) | inactive |
| O=C(NOCC(O)CO)c1cc(Br)c(F)c(F)c1Nc1ccc(I)cc1F (configuration not stated) | inactive |  | inactive |
| CS(=O)c1ccc(-c2nc(-c3ccc(F)cc3)c(-c3ccncc3)[nH]2)cc1 (configuration not stated) | inactive | 6.74 µM (active) | inactive |
| O=C(O)CCC1CCC(c2cc(F)ccc2F)(S(=O)(=O)c2ccc(Cl)cc2)CC1 (configuration not stated) | inactive | inactive | inactive |

— PubChem BioAssay (NCATS)
